PubChem BioAssay AID2284330 (EPA ToxCast)
Results filed as inconclusive are left out. Activity calls are given as the source filed them. Rule for the calls: active = hit-call score of the fitted dose curve at least 0.9, where 1 is the maximum; inconclusive = response in the unintended direction; inactive = score below 0.9.

What follows are compounds tested on frog Glucocorticoid Receptor (GR), gene 397897 (assay: ATG_frGR_EcoTox2: Attagene TRANS-FACTORIAL EcoTox-2 HepG2 Assay for frog Glucocorticoid Receptor (GR)).
Protocol: ATG_EcoTox2 is a cell-based, multiplexed assay created by modifying the existing Attagene TRANS-FACTORIAL system to include a panel of nuclear receptors from some or all the following species: human (Homo sapiens), african clawed frog (Xenopus laevis), rainbow trout (Oncorhynchus mykiss), japanese medaka (Oryzias latipes), and zebrafish (Danio rerio). The ECOTOX2-FACTORIAL format uses HepG2, a human liver cell line, with measurements taken at 24 hours after chemical dosing in a 24-well plate. ATG_frGR_EcoTox2 is one of 29 assay components calculated in the ATG_EcoTox2 assay. It is designed to make measurements of mRNA induction, a form of inducible reporter, as detected with fluorescence intensity signals by Reverse transcription polymerase chain reaction (RT-PCR) and Capillary electrophoresis technology.The assay endpoint ATG_frGR_EcoTox2 was analyzed in the positive analysis fitting direction relative to DMSO as the negative control and baseline of activity. Using a type of inducible reporter, measures of mRNA for gain-of-signal activity can be used to understand the reporter gene at the transcription factor-level as they relate to the gene for glucocorticoid receptor. Furthermore, this assay endpoint can be referred to as a primary readout, because this assay has produced multiple assay endpoints where this one serves a reporter gene function. To generalize the intended target to other relatable targets, this assay endpoint is annotated to the nuclear receptor intended target family, where the subfamily is steroidal.
Human liver HepG2 cells are transiently transfected with multiple reporter transcription units (MRTUs) in 6-well plates using FuGene 6 reagent (Roche; 3 ml FuGene/1 mg DNA). The MRTU constructs are regulated by a cis-regulating element (promoter). Each RTU expresses a GAL4-UAS that regulates the transcription of a nearby target reporter gene sequence. A major difference between the CIS and TRANS system is that in CIS activities of endogenous TFs are measured, whereas the TRANS assay evaluates changes in activities of exogenous, chimeric NR-Gal4 proteins. […] At the end of 24 hour incubation, total RNA was isolated using TriZol reagent (Invitrogen). The isolated RNA is then reverse-transcribed using oligo(dT) primer and Mo-MLV reverse transcriptase (Invitrogen) with DNAse I (Ambion) treatment for 30 min. The one-tenth of the produced cDNA was amplified by PCR using Taq DNA polymerase (Invitrogen) and two reporter sequence-specific primers. The PCR products were fluorescently labeled by primer extension with 6-arboxyfluorescein (6-FAM) 5'-labeled reporter sequence-specific primer (2 min at 95 C, 20 s at 68 C and 10 min at 72 C) and these products were digested with 5U of HpaI (New England Biolabs) for 2h at 37 C. The fragments were purified using Qiaquick PCR columns (Qiagen), analyzed on an ABI 3130xL genetic analyzer (Applied Biosystems) with peak positions identified by using a set of X-rhodamine (ROX)-labeled MapMarker1000 molecular weight standards (BioVentures). The raw capillary electrophoresis data was processed using Attagraph software (Attagene).
With `CC(C)(Oc1ccc(C2CC2(Cl)Cl)cc1)C(=O)O` (stereo unspecified) the outcome was “inactive”.
With `CN(CCOc1ccc(CC2SC(=O)NC2=O)cc1)c1ccccn1` (stereo unspecified) the AC50 was 30.8 µM (active).
In the case of `C[C@]12C=CC(=O)C=C1CC[C@@H]1[C@@H]2C(=O)C[C@@]2(C)[C@H]1CC[C@]2(O)C(=O)CO`, the outcome is reported as “inactive”.
With `CC(C)(Oc1ccc(Cl)cc1)C(=O)O` the outcome was “inactive”.
With `CC(C)(Oc1ccc(CCNC(=O)c2ccc(Cl)cc2)cc1)C(=O)O` the outcome was “inactive”.
`CC(c1cc2ccccc2s1)N(O)C(N)=O` (stereo unspecified) was tested, and the AC50 was 34.3 µM (active).
In the case of `Cc1cccc(Nc2cc(Cl)nc(SCC(=O)O)n2)c1C`, the outcome is reported as “inactive”.
With `CC(C)OC(=O)C(C)(C)Oc1ccc(C(=O)c2ccc(Cl)cc2)cc1` the outcome was “inactive”.
For `C[C@@H]1C[C@H]2[C@@H]3CCC4=CC(=O)C=C[C@]4(C)[C@@]3(F)[C@@H](O)C[C@]2(C)[C@@]1(O)C(=O)COP(=O)(O)O`, the AC50 was 0.00998 µM (active).
`C=C(c1ccc(C(=O)O)cc1)c1cc2c(cc1C)C(C)(C)CCC2(C)C` was tested, and the outcome was “inactive”.
With `Cc1ccc(C)c(OCCCC(C)(C)C(=O)O)c1` the outcome was “inactive”.
